Records with an inconclusive call do not appear. Activity calls are given as the source filed them. Unless noted, the call rests on the fitted dose curve; in most records, active means well fitted curve in either direction with a large enough effect (not every such curve was filed as active); inconclusive means small, poorly fitted or top-dose-only effect, or another doubt; inactive means flat fitted curve, though single readings scatter.

Assay [1] is described as follows: AP1 Signaling Pathway (AID 357).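 Further: ME-180 reporter cells stimulated with EGF at its EC50 level; on the % scale 0 is the no-effect control and ±100 the full control effect.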 An outline of the steps: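 Cells are seeded overnight, exposed to compound titrations and an EC50 level of EGF for 5 hours at 37 °C, then loaded with CCF4 dye for 2.5 hours. Beta-lactamase activity under the AP-1 element is read as a blue/green ratio.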
The nature of assay [2]: NFAT Signaling Pathway (AID 444).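 Further: carbachol stimulus at about its EC50 of 1 µM final; on the % scale 0 is the no-effect control and ±100 the full control effect.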 Conditions: Jurkat NFAT-bla M1, carbachol, beta-lactamase ratio, 5 h; at 7.69 µM (top of the series). An outline of the steps: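 Read-out: CCF4 FRET ratio (460 nm/530 nm) after 1 h RT dye loading, used for %activity and AC50 from titration series. Cells: Jurkat NFAT-β-lactamase/M1 line, treated with compound plus 1 uM carbachol for 5 h, 37 °C.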

The nature of assay [3]: Stat Signaling Pathway (AID 446).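 Further: ME-180 cervical cancer cells given 40 pM IL-6 alongside compound; SIE-controlled beta-lactamase reporter measured as 460/530 nm FRET emission ratio; on the % scale 0 is the no-effect control and ±100 the full control effect.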 An outline of the steps: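 FRET read-out (405 nm excitation, 460/530 nm emission) of a beta-lactamase reporter under a STAT-inducible element in ME-180 cervical carcinoma cells. Cells with compound receive 40 pM IL-6 for 5 h. Values are normalised to AC90 stimulation and AC90 JAK-inhibitor controls.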
Assay [4] addresses Glucocorticoid receptor (Homo sapiens) (UniProt P04150). Nature of the assay: GR-EFC Redistribution (AID 451; calls by dose curve; further: potency means the concentration at half of the fitted maximal effect). The settings on record: CHO-K1 GR-EFC translocation, beta-gal luminescence, 2 h. An outline of the steps:
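Translocation of GR-ED fusion to nuclear EA restores b-gal, read by luminescence after 1 h room-temperature detection. Engineered CHO-K1 biosensor cells, 1,000/well, exposed 2 h at 37 C to titrations up to 46 uM final.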

Assay [5] has as its target Mitogen-activated protein kinase 10 (Mus musculus) (UniProt Q61831). Kind of assay: JNK3 AlphaScreen Assay (AID 530).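 Further: kinase came from lysate of stimulated human HepG2 cells; signal reports phosphorylation of biotinylated GST-cJun 1-79 at Ser73 with 10 µM ATP; on the % scale 0 is the no-effect control and ±100 the full control effect.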 In a few lines:
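Kinase buffer: 20 mM Tris-HCl pH 7.6, 10 mM MgCl2, 1 mM DTT, 0.1 mM Na3VO4, 0.01% Tween-20; ATP 10 uM. Substrate biotin-GST-cJun(1-79), enzyme from activated HepG2 lysates. Detection by Ser73 phospho-antibody AlphaScreen.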

Assay [6] has as its target 3',5'-cyclic-AMP phosphodiesterase 4B (Homo sapiens) (UniProt Q07343). Kind of assay: qHTS Assay for Inhibitors of PDE-IV (AID 607; active means well fitted activation curve with a large enough effect in the main read-out, with a control signal flat, not every such curve was filed as active; further: % of control where 0% means no effect). An outline of the steps:
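Cell-based read-out of cAMP via a modified cyclic nucleotide-gated channel and membrane potential dye (535/590 nm) in HEK293 cells expressing PDE4 endogenously. Compounds tested up to 22.9 uM final; 100 uM RO 20-1724 reference.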

Assay [7] is described as follows: qHTS Assay for Identification of Small Molecule Agonists for Hypoxia Response Element Signaling Pathway (AID 914; active means well fitted activation curve with a large enough effect in the signal ratio, with a control signal flat, not every such curve was filed as active; the % refers to the signal ratio; further: % of control where 0% means no effect). The settings on record: ME-180 (cervical carcinoma) HRE-bla reporter, beta-lactamase ratio, CoCl2, 17 h; activation: stronger effect = higher value. An outline of the steps:
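ME-180 cells carrying an HRE-driven beta-lactamase reporter were treated with compounds in a titration series plus an EC50 level of CoCl2 for 17 h at 37 degrees Celsius; CCF4 readout as the 460nm/530nm ratio gave AC50 values.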

Assay [8] is described as follows: qHTS Assay for Lipid Storage Modulators (AID 1519; calls by dose curve). Conditions: Drosophila S3 cells, BODIPY lipid droplet/cell ratio, laser cytometry, cells loaded with oleic acid; for activity change, negative = inhibition: at 57.5 µM (top of the series). An outline of the steps:
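Cells seeded at 5,000 per well were treated with compounds over a concentration series and loaded with oleic acid (400 uM, as added). Lipid droplet fluorescence (488 nm excitation, 500-530 nm channel) was read by laser-scanning cytometry and normalized to 20 uM Triacsin C.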

Assay [9] is described as follows: Primary qHTS for small molecule stabilizers of the endoplasmic reticulum resident proteome: Secreted ER Calcium Modulated Protein (SERCaMP) assay (AID 1508630; active means well fitted curve in the direction sought with a large enough effect; an effect the other way counts as inactive or inconclusive; further: on the % scale 0 is the no-effect control and ±100 the full control effect). An outline of the steps:
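The SH-SY5Y reporter protocol was run at 3 concentrations up to 38.3 uM (primary) or 11 concentrations (follow-up): 16 h compound, 100 nM thapsigargin for 4 h, then extracellular luciferase luminescence.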

Assay [10] concerns the target Lysosomal acid glucosylceramidase (Homo sapiens) (UniProt P04062). Kind of assay: Glucocerebrosidase-p2 (AID 348; in the data active means potency below about 10 µM; further: potency means the concentration at half of the fitted maximal effect). The settings on record: purified GBA, blue fluorogenic substrate, 40 min. In a few lines: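 Normal human glucocerebrosidase (0.2 nM) with blue fluorogenic substrate (80 uM final) in citrate/phosphate pH 5.9 with 10mM sodium taurocholate, 0.01% tween-20; 40 min RT, NaOH/glycine stop; fluorescence Ex 365/Em 440; AC50 from a titration from 0.6 nM upwards.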

Assay [11] addresses Cytochrome P450 1A2 (Homo sapiens) (UniProt P05177). Nature of the assay: p450-cyp1a2 (AID 410; calls by dose curve; further: potency means the concentration at half of the fitted maximal effect;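 on activity change, negative = inhibition: -100% = full effect of reference inhibitor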). In a few lines: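 Read-out is luminescence from luciferin produced by CYP1A2 demethylation of Luciferin-ME (100uM, at Km). Detection reagent stopped the 60 min NADPH-dependent reaction; signals were normalized to 57 uM furafylline.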
Assay [12] concerns the target Cytochrome P450 3A4 (Homo sapiens) (UniProt P08684). Kind of assay: qHTS Assay for Activators of Cytochrome P450 3A4 (AID 885; active means well fitted curve in the direction sought with a large enough effect; an effect the other way counts as inactive or inconclusive; further: nearly all actives have a fitted effect of over 65% in size). In a few lines:
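Luminescent readout of luciferin formed from 25 uM Luciferin-PPXE (KM level) by 20 nM CYP3A4 in 200 mM KPO4, with 60 min NADPH-driven reaction at room temperature after 10 min compound exposure. Ketoconazole (57 uM) defined 100% inhibition.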

Assay [13] deals with Cytochrome P450 2D6 (Homo sapiens) (UniProt P10635). Nature of the assay: qHTS Assay for Inhibitors and Substrates of Cytochrome P450 2D6 (AID 891; active means well fitted curve in the direction sought with a large enough effect; an effect the other way counts as inactive or inconclusive; further: potency means the concentration at half of the fitted maximal effect; nearly all actives have a fitted effect of over 60% in size). In a few lines:
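Luminescent read-out of luciferin formed by 5 nM human CYP2D6 demethylating 30 uM Luciferin-ME EGE (Km level) over 60 min at room temperature after NADPH regeneration addition. Data normalized to full inhibition by 1.43 uM quinidine.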

Assay [14] addresses Cytochrome P450 3A4 (Homo sapiens) (UniProt P08684). Nature of the assay: qHTS Assay for Inhibitors and Substrates of Cytochrome P450 3A4 (AID 884; active means well fitted curve in the direction sought with a large enough effect; an effect the other way counts as inactive or inconclusive; further: potency means the concentration at half of the fitted maximal effect; nearly all actives have a fitted effect of over 50% in size). In a few lines:
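Luminescent readout of luciferin produced by CYP3A4 (20 nM) dealkylation of Luciferin-PPXE, 25 uM (its KM). NADPH-driven reaction ran 60 min at RT after 10 min compound preincubation; data scaled to 57 uM ketoconazole as 100% inhibition.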

Assay [15] is described as follows: Confirmation and Secondary Assay for Modulators of Hemoglobin Beta Chain Splicing at IVS2 654 locus (AID 910; active means well fitted curve in the direction sought with a large enough effect; an effect the other way counts as inactive or inconclusive;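 further: HeLa cells stably carrying EGFP split by mutant beta-globin IVS2-654 intron; per-well total GFP intensity by laser scanning cytometry after 2-day treatment; % of control where 0% means no effect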). An outline of the steps: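 Readout: per-well total peak green fluorescence (488 nm ex, 500–520 nm em) from objects 5–250 µm, reflecting correct splicing of an EGFP-654 reporter. Compounds were applied for 2 days at 37 °C to overnight-plated HeLa EGFP-654 cells; controls were DMSO and 500 nM IVS2-654 PNA.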

A short description of assay [16]: Confirmation and Secondary Assay for Modulators of Hemoglobin Beta Chain Splicing at IVS2 705 locus (AID 930; active means well fitted curve in the direction sought with a large enough effect; an effect the other way counts as inactive or inconclusive;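 further: HeLa cells stably expressing the EGFP-705 splicing reporter; % of control where 0% means no effect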). In a few lines:
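HeLa cells stably carrying EGFP interrupted by mutant beta-globin IVS2-705 intron (CMV-driven) were seeded at 500 cells/well, treated next day with compound for 2 days at 37C; corrected splicing restores EGFP, read as total peak GFP intensity per well.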

The target in assay [17] is Ubiquitin carboxyl-terminal hydrolase 1 (Homo sapiens) (UniProt O94782). Nature of the assay: Inhibitors of USP1/UAF1: Pilot qHTS (AID 504865; active means well fitted curve in the direction sought with a large enough effect; an effect the other way counts as inactive or inconclusive;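 further: rhodamine fluorescence freed from ubiquitin-rhodamine substrate followed over time; top concentration of the series differs between compounds; on the % scale 0 is the no-effect control and ±100 the full control effect; nearly all actives have a fitted effect of over 35% in size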). An outline of the steps: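 USP1/UAF1 complex (1nM) preincubated with compound 15 min at room temperature, then Ub-Rho substrate (150nM final) added. Fluorescence read kinetically at 480/540 nm, 6 reads every 60 seconds. Buffer: 50mM HEPES pH 7.8, 0.5mM EDTA, 0.1 mg/ml BSA, 1mM TCEP, 0.01% Tween-20.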

In assay [18] the target is Cytochrome P450 2C9 (Homo sapiens) (UniProt P11712). Kind of assay: qHTS Assay for Inhibitors and Substrates of Cytochrome P450 2C9 (AID 883; active means well fitted curve in the direction sought with a large enough effect; an effect the other way counts as inactive or inconclusive; further: potency means the concentration at half of the fitted maximal effect; nearly all actives have a fitted effect of over 60% in size). In a few lines:
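Turnover of Luciferin-H (100uM, KM) by 10nM human CYP2C9 was measured over 60 min at 37C with NADPH regeneration; inhibitors and some substrates reduce luminescence. Data normalized to sulphaphenazole 57uM.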

The mark [19] stands for this setting: measured here: cell count channel max response.
[20] abbreviates: measured here: lipid channel max response.

Chain of Glucocorticoid receptor (Homo sapiens) (P04150 whole entry, looked up, the tested form may be a part): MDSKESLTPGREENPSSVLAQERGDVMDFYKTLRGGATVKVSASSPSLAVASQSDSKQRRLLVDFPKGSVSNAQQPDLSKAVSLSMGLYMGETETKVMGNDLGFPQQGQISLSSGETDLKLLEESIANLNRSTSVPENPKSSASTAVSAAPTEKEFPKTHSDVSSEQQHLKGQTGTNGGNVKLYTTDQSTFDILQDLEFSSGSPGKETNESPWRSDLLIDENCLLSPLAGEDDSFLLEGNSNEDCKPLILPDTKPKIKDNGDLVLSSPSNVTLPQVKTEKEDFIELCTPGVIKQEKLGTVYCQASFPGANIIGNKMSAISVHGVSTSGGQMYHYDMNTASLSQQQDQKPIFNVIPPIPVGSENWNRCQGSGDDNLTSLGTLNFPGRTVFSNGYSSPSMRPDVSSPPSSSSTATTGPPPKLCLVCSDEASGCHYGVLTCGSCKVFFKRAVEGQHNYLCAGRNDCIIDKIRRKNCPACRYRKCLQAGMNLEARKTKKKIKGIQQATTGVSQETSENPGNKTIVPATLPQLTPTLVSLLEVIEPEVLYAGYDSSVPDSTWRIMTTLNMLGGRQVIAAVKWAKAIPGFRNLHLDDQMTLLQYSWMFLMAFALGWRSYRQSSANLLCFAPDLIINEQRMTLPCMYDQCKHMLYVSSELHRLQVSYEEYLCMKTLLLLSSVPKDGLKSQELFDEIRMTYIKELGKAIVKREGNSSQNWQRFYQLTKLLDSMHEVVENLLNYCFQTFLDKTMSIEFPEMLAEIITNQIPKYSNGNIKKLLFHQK
Chain of Cytochrome P450 3A4 (Homo sapiens) (P08684 whole entry, looked up): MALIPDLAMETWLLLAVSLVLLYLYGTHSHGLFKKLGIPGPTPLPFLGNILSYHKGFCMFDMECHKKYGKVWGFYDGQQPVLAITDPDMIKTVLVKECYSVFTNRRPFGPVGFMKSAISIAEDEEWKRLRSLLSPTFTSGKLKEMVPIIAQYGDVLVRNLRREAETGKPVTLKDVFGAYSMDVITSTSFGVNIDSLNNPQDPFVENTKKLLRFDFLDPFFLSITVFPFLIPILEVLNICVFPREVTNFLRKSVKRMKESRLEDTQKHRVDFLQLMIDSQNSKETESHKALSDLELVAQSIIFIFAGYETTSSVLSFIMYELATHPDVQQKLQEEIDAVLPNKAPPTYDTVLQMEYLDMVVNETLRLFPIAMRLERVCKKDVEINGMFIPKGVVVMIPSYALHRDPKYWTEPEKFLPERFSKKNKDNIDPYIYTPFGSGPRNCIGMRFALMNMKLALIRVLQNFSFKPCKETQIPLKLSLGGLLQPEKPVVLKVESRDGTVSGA
Chain of Lysosomal acid glucosylceramidase (Homo sapiens) (P04062 whole entry, looked up): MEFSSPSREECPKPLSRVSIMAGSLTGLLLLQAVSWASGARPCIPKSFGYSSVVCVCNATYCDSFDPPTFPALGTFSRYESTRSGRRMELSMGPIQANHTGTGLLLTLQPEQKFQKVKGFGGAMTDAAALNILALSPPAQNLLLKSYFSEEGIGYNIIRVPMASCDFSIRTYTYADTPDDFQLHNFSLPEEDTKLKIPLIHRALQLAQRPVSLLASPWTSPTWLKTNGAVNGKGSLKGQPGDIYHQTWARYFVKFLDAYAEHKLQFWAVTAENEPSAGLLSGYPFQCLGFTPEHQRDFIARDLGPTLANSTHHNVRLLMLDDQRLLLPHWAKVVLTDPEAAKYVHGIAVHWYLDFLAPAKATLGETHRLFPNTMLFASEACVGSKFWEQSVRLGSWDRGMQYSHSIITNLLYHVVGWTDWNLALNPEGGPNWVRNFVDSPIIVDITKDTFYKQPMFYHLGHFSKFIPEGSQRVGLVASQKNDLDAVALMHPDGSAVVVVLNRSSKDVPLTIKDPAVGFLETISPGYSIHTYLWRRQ
Chain of 3',5'-cyclic-AMP phosphodiesterase 4B (Homo sapiens) (Q07343 whole entry, looked up): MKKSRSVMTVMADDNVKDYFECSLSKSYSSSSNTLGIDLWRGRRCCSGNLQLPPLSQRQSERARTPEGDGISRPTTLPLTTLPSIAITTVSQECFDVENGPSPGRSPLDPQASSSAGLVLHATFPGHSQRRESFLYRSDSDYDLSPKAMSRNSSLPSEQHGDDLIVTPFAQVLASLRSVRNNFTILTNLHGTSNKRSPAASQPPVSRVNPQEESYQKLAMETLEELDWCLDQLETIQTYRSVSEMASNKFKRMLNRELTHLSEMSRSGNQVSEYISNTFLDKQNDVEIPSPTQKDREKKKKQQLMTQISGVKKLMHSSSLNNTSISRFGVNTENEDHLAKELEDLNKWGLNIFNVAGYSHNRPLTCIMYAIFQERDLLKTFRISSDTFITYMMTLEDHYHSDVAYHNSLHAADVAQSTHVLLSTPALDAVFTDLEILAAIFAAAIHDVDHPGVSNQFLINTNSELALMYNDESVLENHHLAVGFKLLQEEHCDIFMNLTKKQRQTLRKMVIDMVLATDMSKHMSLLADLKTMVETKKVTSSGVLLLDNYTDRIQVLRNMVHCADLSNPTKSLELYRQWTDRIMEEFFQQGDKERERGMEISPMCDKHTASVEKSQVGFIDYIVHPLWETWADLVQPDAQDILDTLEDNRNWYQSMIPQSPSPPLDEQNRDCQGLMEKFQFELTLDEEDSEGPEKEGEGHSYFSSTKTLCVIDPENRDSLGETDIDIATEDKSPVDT
Chain of Cytochrome P450 1A2 (Homo sapiens) (P05177 whole entry, looked up): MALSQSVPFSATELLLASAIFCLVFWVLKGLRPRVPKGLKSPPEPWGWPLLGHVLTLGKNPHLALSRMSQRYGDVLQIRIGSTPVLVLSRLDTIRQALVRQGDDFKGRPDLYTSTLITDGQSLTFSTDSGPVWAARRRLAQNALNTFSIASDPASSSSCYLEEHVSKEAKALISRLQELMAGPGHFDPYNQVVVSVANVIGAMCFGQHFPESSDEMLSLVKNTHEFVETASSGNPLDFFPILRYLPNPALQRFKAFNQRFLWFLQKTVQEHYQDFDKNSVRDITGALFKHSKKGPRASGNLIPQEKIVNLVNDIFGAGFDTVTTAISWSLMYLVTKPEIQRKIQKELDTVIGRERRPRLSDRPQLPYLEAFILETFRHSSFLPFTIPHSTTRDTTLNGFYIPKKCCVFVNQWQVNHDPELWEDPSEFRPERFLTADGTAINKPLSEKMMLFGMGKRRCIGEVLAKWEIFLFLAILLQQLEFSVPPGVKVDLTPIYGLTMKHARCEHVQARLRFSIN
Chain of Ubiquitin carboxyl-terminal hydrolase 1 (Homo sapiens) (O94782 whole entry, looked up): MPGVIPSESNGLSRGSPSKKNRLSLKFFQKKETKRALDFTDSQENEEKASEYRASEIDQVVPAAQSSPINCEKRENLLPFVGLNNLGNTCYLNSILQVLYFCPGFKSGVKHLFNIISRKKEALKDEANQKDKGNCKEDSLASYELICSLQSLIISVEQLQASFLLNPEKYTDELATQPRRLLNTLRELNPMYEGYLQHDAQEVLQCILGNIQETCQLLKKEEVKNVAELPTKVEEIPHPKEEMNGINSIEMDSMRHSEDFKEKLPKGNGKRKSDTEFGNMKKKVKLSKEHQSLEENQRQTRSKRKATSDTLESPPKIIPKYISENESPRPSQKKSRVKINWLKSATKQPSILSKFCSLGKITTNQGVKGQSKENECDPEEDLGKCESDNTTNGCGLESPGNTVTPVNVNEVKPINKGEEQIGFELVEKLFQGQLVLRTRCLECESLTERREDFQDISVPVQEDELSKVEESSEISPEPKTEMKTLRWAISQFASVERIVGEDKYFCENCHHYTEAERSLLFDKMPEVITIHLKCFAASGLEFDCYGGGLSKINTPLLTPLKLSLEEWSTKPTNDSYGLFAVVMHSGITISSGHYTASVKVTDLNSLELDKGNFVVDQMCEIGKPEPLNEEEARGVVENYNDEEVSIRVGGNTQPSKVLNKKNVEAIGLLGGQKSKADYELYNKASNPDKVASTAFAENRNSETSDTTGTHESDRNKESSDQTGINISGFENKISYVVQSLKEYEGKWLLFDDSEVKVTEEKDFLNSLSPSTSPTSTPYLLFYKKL
Chain of Cytochrome P450 2D6 (Homo sapiens) (P10635 whole entry, looked up): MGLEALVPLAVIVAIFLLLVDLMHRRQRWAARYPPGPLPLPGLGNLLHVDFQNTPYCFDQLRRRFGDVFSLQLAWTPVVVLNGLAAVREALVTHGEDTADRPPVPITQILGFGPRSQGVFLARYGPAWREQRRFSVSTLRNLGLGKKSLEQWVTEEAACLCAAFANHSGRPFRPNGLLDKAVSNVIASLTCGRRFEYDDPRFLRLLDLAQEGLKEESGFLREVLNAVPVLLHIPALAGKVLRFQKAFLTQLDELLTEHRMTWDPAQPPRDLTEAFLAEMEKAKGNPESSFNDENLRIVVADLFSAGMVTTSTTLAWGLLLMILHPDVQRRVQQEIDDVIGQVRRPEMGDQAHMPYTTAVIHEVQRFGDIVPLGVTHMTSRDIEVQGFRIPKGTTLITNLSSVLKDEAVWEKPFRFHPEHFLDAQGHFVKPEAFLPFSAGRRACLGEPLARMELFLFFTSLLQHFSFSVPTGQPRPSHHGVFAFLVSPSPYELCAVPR
Chain of Cytochrome P450 2C9 (Homo sapiens) (P11712 whole entry, looked up): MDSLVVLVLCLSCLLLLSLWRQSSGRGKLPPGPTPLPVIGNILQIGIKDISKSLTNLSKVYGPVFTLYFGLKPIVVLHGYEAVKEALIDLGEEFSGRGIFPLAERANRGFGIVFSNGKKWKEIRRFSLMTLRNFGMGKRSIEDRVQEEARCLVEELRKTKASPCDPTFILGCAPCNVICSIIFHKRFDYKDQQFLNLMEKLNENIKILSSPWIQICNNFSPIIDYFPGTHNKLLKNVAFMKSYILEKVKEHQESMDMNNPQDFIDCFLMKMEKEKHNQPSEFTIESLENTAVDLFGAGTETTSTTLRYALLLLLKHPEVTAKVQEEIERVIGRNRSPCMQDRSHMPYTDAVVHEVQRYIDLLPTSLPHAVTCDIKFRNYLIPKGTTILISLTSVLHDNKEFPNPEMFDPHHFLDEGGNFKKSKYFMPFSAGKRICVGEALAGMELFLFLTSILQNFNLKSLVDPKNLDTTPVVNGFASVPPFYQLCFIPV

Take `c1csc(CN2CC[C@@]3(CCCNC3)C2)n1`: the outcome in [1], in [3], in assay [5] and in assay [9] was inactive. The activity change, negative = inhibition in assay [2] was -10% (inactive); in assay [8], 0.956% (inactive). In addition, in [4], the Potency is > 46 µM (inactive). Besides, in assay [6], the Potency result was “inactive”. For the same compound, the activation in assay [7] was 9.27% (inactive). Also, the max response is -1.59% in assay [8] (setting [19]) and 1.97% in assay [8] (setting [20]).

Take `O=C(Oc1ccccc1)N1CCC[C@@]2(CCN(C(c3ccccc3)c3ccccc3)C2)C1`: the Potency in assay [10] was > 11.4 µM (inactive); in [11], 25.1 µM (active); in assay [4], > 46 µM (inactive); in assay [13], 5.01 µM (active). Further, the result in [1], in assay [3], in assay [5] and in [9] was inactive. Further, in assay [2], the activity change, negative = inhibition is -12.9% (inactive). Also, the Potency entry in assay [12] was “inactive”.

For the compound `c1ccc(N2CC3(CCNCC3)C2)cc1`, the compound was classed as inactive in assay [1], in assay [3], in assay [5] and in [9]. The Potency entry in assay [11] and in [6] was “inactive” in each case. In addition, the activity change, negative = inhibition in [2] is -5.86% (inactive); in assay [8], 3.32% (inactive). For the same compound, in assay [4], the Potency was > 46 µM (inactive). Besides, the max response in [8] (setting [19]) was determined as 11.6%; in [8] (setting [20]), 20.7%.

On to `c1ccc(CN2CCC3(CCNCC3)CC2)cc1`, for which the result in assay [1], in [3], in assay [5] and in [9] was inactive. For the same compound, the Potency result in assay [11] and in assay [6] was “inactive” throughout. Moreover, the Potency in assay [4] is > 46 µM (inactive). Further, in [8], the activity change, negative = inhibition was 1.99% (inactive). For the same compound, the max response was 22.2% in assay [8] (setting [19]) and 27.4% in [8] (setting [20]).

Regarding `C=C(C)c1cc2cc(C(C)=O)c(O)cc2o1`, the Potency in assay [14] is 31.6 µM (active). Besides, the Potency entry in [12], in assay [15], in assay [16] and in [17] was “inactive” each time. In addition, the activity change, negative = inhibition in assay [8] was 9.94% (inactive). Further, the max response in assay [8] (setting [19]) came out at 9.32%; in assay [8] (setting [20]), 19.8%. In addition, the result in assay [9] was inactive.

For the compound `Cc1noc(C)c1C(=O)N1CCC[C@@]2(CCN(CC(C)C)C2)C1`, the compound was called inactive in assay [1], in [5] and in [9]. Moreover, the activity change, negative = inhibition was 12.5% (inactive) in assay [2] and 5.3% (inactive) in [8]. The Potency in assay [4] is > 46 µM (inactive). Besides, the Potency entry in assay [6] was “inactive”. For the same compound, the max response amounted to 6.03% in [8] (setting [19]) and 15.4% in assay [8] (setting [20]).

As for `O=C(Nc1ccccc1)N1CC[C@@]2(CCCN(C(=O)Oc3ccccc3)C2)C1`, the Potency in [10] is > 11.4 µM (inactive); in [4] it was > 46 µM (inactive). The call in assay [1], in [3], in assay [5] and in assay [9] was inactive. In addition, the activity change, negative = inhibition in [2] was 1.93% (inactive); in assay [8], 8.84% (inactive). Moreover, in [12], the Potency entry was “inactive”. The max response in [8] (setting [19]) was 9%; in assay [8] (setting [20]), 23.4%.

As for `c1ccc(CN2CCCC3(CCNCC3)C2)cc1`, the Potency in assay [10] was > 11.4 µM (inactive); in [4] it was > 46 µM (inactive). The compound was called inactive in [1], in assay [3], in assay [5] and in assay [9]. Also, the Potency entry in assay [6] is “inactive”. Moreover, the activity change, negative = inhibition in assay [8] is 2.49% (inactive). In addition, the max response in assay [8] (setting [19]) worked out at 3.6%; in assay [8] (setting [20]), 7.81%.

`O=C(c1ccco1)N1CCC[C@@]2(CCN(Cc3ccncc3)C2)C1`: the Potency in assay [10] is > 11.4 µM (inactive); in [4], > 46 µM (inactive); in [18], 3.16 µM (active). Moreover, the compound was classed as inactive in assay [1], in assay [3], in [5] and in assay [9]. Moreover, the activity change, negative = inhibition in assay [2] is -1.52% (inactive); in assay [8], 3.05% (inactive). In [12], the Potency entry was “inactive”. Besides, the max response in [8] (setting [19]) is 6.21%; in assay [8] (setting [20]), 9.36%.

Values taken from PubChem BioAssay (NCATS).
